Screens: PubChem, National Center for Advancing Translational Sciences (NCATS)
HP1b chromo inh = blocks HP1-beta chromodomain binding to methylated histone tails. P83916. AlphaScreen HP1-beta / biotin-H3K9me3 peptide binding. Potency, µM (highest dose often 114 µM), inactives show at the top dose activity change, negative = inhibition, usual class: inhibitors. hit rate 0.56% among 390,000. AID 540317; note: nearly all actives have a fitted effect of over 70% in size
Target sequence (P83916 whole entry, looked up): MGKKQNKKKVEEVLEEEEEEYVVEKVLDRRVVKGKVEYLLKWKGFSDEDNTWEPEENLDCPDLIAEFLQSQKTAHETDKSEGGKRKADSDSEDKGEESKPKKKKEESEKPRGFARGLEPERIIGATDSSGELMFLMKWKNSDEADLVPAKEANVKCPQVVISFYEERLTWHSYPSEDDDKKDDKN
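AlphaScreen: HP1-beta (50 nM) preformed 30 min with biotin-H3(1-18)K9me3 peptide (50 nM) in PBS pH 7.4, 0.01% Tween-20. Compound added for 30 min at RT, then streptavidin donor/nickel chelate acceptor beads (10 ug/mL) for 30 min.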
Sfp PPTase inh = Sfp phosphopantetheinyl transferase inhibition; Biochemical Sfp PPTase activity, qHTS; Potency, µM, for inactives: largest response in the series, negative = inhibition, hits mostly inhibitors; hit rate 3.5% among 310,000; AID 1490;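 note: the enzyme is Sfp with the accession as filed and its product quenches rhodamine fluorescence; 0% = enzyme reaction without inhibitor and -100% = no enzyme wells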
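Reaction rates are the 30-min fluorescence difference (ex 525, em 598 nm) in wells containing 15 nM Sfp, 5 uM rhodamine-CoA and 12.5 uM BHQ-2-YbbR at pH 7.6 with 10 mM MgCl2.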
BAZ2B inh = BAZ2B (human) inhibition. Q9UIF8. AID 504333. AlphaScreen BAZ2B-H3K14Ac peptide displacement. hit rate 4.4% among 360,000. Potency, µM (top dose mostly 114 µM), inactives show at the top dose activity change, negative = inhibition, hits mostly inhibitors; note: % is set by controls: 0 for no effect and ±100 for the full control effect; nearly all actives have a fitted effect of over 60% in size
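In this displacement format the biotinylated H3(5-23) peptide acetylated at Lys14 serves as ligand at 50 nM, with BAZ2B at 50 nM in PBS pH 7.4 containing 0.01% Tween-20. Donor and acceptor beads are 10 ug/mL final.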
JMJD2A Tudor = JMJD2A Tudor domain (human) inhibition; AlphaScreen JMJD2A-Tudor / H3K4me3 peptide binding; Potency, µM (series often up to 114 µM), for the others: at the top dose activity change, negative = inhibition, actives largely listed as inhibitors; hit rate 4.4% among 390,000; note: % is set by controls: 0 for no effect and ±100 for the full control effect; nearly all actives have a fitted effect of over 50% in size
G9a block = G9a (human) methyltransferase inhibition. hit rate 8.8% among 350,000. AID 504332. Potency, µM (doses to about 102 µM), for inactives: at the top dose activity, negative = inhibition, hits mostly inhibitors. G9a H3K9 monomethylation, AlphaScreen, 2 h. Q96KQ7; note: % is set by controls: 0 for no effect and ±100 for the full control effect; nearly all actives have a fitted effect of over 75% in size
Target sequence (Q96KQ7 913-1193 limits assumed): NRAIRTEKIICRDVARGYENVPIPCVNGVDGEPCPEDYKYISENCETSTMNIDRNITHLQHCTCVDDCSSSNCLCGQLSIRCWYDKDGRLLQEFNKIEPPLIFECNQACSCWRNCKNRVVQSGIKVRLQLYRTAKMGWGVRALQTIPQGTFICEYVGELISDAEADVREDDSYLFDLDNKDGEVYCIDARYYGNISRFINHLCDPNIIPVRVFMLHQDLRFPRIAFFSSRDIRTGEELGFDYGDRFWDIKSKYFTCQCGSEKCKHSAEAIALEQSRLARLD
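AlphaScreen detection with an anti-monomethyl H3K9 antibody quantified product after a 2 h room-temperature reaction containing 500 nM biotinylated H3K9 peptide, 20 µM SAM and 20 nM enzyme, which had been preincubated 15 min with compound.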
Numbers without * were called inactive; u = inconclusive; x = not tested or not shown; ! = not confirmed by another sample; [ ] = dose if it differs, or a comment. An excerpt weighted towards active compounds, which were near 12% of everything screened. Calls come from the whole dose curve; as a rule, active = well fitted curve in the direction sought with a large enough effect; inconclusive = small, poorly fitted or top-dose-only effect, or another doubt; inactive = no such curve, though single readings can be large; an effect the other way counts as inactive or inconclusive. Potency is the fitted concentration of half-maximal effect.

SMILES	HP1b chromo inh	Sfp PPTase inh	BAZ2B inh	JMJD2A Tudor	G9a block
CC(=O)Nc1cc(O)c2nonc2c1O	u	x	x	25µM*	x
O=C(CSCCc1ccccn1)Nc1ccccn1	51%	-9%	-2%	-8%	56µM*
COc1ccc(-c2cc(C(=O)Nc3sc4c(c3C(N)=O)CCC(C)C4)no2)cc1 (centres undefined)	48%	x	0%	1%	-1%[59 µM]
CC(=O)c1ccc(NC(=O)CN(C)S(=O)(=O)c2cc3c(cc2C)NC(=O)CO3)cc1	36%	x	4%	-6%	-4%[59 µM]
CCOc1cc(CNCc2ccccc2)ccc1OCc1ccc(Cl)cc1	72%	-27%	13%	0%	-13%[2.33 µM]
COc1ccc(CCNC(=O)CS(=O)(=O)c2cn(CC(=O)N(C(C)C)C(C)C)c3ccccc23)cc1OC	25%	-5%	-1%	-1%	17%
Cc1ccc(Cl)cc1N1CCN(C(=O)c2cn(C3CCCCC3)c(=O)c3c2c2ccccc2n3C)CC1	2%	x	-25%	-21%	u
CCN(CC)CCNC(=O)c1nn(C)c2c1CS(=O)(=O)c1ccccc1-2	-16%	x	-2%	-18%	u
CCOC(=O)c1ccccc1NC(=O)c1c2c(nc3ccccc13)C(=O)N(C1CCCCC1)C2	36%	x	-2%	-7%	-1%[59 µM]
CNc1oc(-c2ccc(C)cc2)nc1P(=O)(c1ccccc1)c1ccccc1	-31%	56µM*	u	u	1%[12.7 µM]
Cc1ccccc1C(=O)NC(=S)NCc1ccccc1	76%	10%	-5%	14%	13%[0.501 µM]
COCCCN1C(=O)C2C(C(=O)Nc3cccc(Cl)c3)C3C=CC2(O3)C1C(=O)NC1CCCCC1 (centres undefined)	10%	4%	-14%	-11%	10%
Cc1cccc(-c2nc(C)c(CCNC(=O)C(=O)Nc3ccccc3C#N)s2)c1	23%[57 µM]	x	1%	-29%	12%[59 µM]
O=C(O)CCCCCN1C(=O)/C(=C/c2ccncc2)SC1=S	19%	-14%	-21%	-6%	79µM*
O=C(NC(=S)N1CCCCC1c1cccnc1)c1ccc(F)cc1 (centres undefined)	-1%	-16%	-13%[57.1 µM]	-19%	32µM*
Cc1cccc2sc(NNC(=O)c3ccc(S(=O)(=O)N4CC(C)CC(C)C4)cc3)nc12 (centres undefined)	-16%	u	8.9µM*	22µM*	50µM*
O=c1c(-c2ccc(Br)cc2)[n+]([O-])c2ccccc2n1OCc1ccccc1	28%	2%	-12%	-14%	-7%
COc1ccc2[nH]c(=O)c(CN(C(=O)c3cccc(Cl)c3)c3ccccc3OC)cc2c1	15%	x	-10%	-12%	14µM*
S=C(N/N=C/c1ccccc1)N1CCOCC1	20%	-9%	u	89µM*	u
COc1ccc(-c2ccc(/C=C3/C(=N)N4C=CSC4=NC3=O)o2)c([N+](=O)[O-])c1	-5%	-18%	u	u	u
CCC1=NN2C(=N)/C(=C/c3c(C)nn(-c4ccccc4)c3Cl)C(=O)N=C2S1	16%	-2%	-6%	-18%	-12%
CN1CCN(C(CNS(=O)(=O)c2ccc(Br)cc2)c2ccc3c(c2)OCO3)CC1 (centres undefined)	19%	x	0%	-16%	79µM*
Cc1ccccc1N1CCN(C(=S)c2ccc(-c3cccc([N+](=O)[O-])c3)o2)CC1	-24%	-5%	x	u	13µM*
Cc1cc(C)c2c(N=NN3CCCCC3)[nH]nc2n1	14%	-23%	-12%	-1%	45µM*
CCN1CCN(CCC(=O)Nc2ccc(Br)cc2)CC1	33%	u	3%	-6%	-30%
SMILES	HP1b chromo inh	Sfp PPTase inh	BAZ2B inh	JMJD2A Tudor	G9a block
CCOC(=O)/C(=N\Nc1cccc(Cl)c1)Sc1nnc(-c2ccc(OC)cc2)n1C	25%	-4%	-9%	-15%	8.9µM*
CC(=O)c1ccc(S(=O)(=O)N2CCN(C(=O)c3cccc(S(=O)(=O)N4CC(C)OC(C)C4)c3)CC2)cc1 (centres undefined)	26%	x	x	-13%	x
COc1ccc2c(c1)sc1ncc(C(=O)NCc3ccccc3F)c(=O)n12	5%	x	0%	-11%	-2%[59 µM]
O=S(=O)(Cc1ccccc1)N1CCN(Cc2ccc(Br)cc2)CC1	u	13%	-12%	3.5µM*	12%
O=C(Cn1cnc2c(OCc3ccccc3)ncnc21)NCc1ccccn1	27%	x	x	-3%	x
COc1cc(/C=C/C(=O)Nc2ccc(OC)c(S(=O)(=O)N3CCOCC3)c2)ccc1OC(F)F	19%	x	x	-22%	x
O=C(/C=C/c1ccco1)NCC(=O)N/N=C/c1ccc(Cl)cc1	23%	1%	-19%	-20%	-30%
S=c1[nH]nc(Cn2cnc3ccccc32)n1-c1ccccc1Cl	41%	89µM*	20%	50µM*	x
CN(C)CC/C=C1/c2cc(F)ccc2Sc2ccc(Cl)cc21	-13%	x	x	u	x
Brc1ccc(C=Nc2ccc(Nc3ccccc3)cc2)s1	u	56µM*	40µM*	28µM*	8.9µM*
Cc1ccc2cc(C#N)c(N3CCCN(C(=O)C4CCCO4)CC3)nc2c1C (centres undefined)	82%	-11%	1%	24%	-5%[59 µM]
C=CCOc1cccc(C2/C(=C(/O)c3ccc(Cl)cc3)C(=O)C(=O)N2CCN2CCOCC2)c1 (centres undefined)	u	18%	-7%	-24%[57.1 µM]	18µM*
COCCNc1nc(-c2ccc(OC)cc2)c(-c2ccc(OC)cc2)s1	-3%	u	71µM*	u	u
Cc1ccc2oc(=O)c3cc(C(=O)NCCCOC(C)C)sc3c2c1	18%	x	-2%	-17%	-40%[59 µM]
CC(C(=O)NC1C(=O)N2C(C(=O)O)=C(CSc3nnnn3C)CSC12)n1cc(Br)cn1 (centres undefined)	21%	10%	50µM*	-23%	28µM*
COc1ccc(C(=O)O)cc1NC(=S)NC(=O)/C=C/c1ccc(C(C)C)cc1	6%	-23%	50µM*	79µM*	u
Cc1nnc(N2C(=O)c3cccc4c([N+](=O)[O-])ccc(c34)C2=O)s1	54%	-19%	-21%	-5%	50µM*
Cc1ccc(C)c(NC(=O)Cn2cc(C(=O)c3cccs3)c3ccccc32)c1	7%	x	1%	-24%	9%[59 µM]
O=S(=O)(Nc1cccc(-c2ccc(N3CCCCCC3)nn2)c1)c1cccc(F)c1	18%	11%	-20%[57.1 µM]	-26%	32µM*!
Cc1ccccc1C(=O)N1CCC(C(=O)Nc2ccccc2N2CCCC2)CC1	-4%	x	1%	-28%	50µM*
Cc1csc(NC(=O)C(Cc2ccccc2)n2cccc2)n1 (centres undefined)	-21%	-15%	u	u	45µM*
COCCCNC(=O)C(=O)C1C(=O)Nc2ccccc21 (centres undefined)	3%	11%	-35%	-29%	40µM*
Cc1c(C(=O)N(Cc2ccc(Cl)cc2)CC2CCCO2)oc2ccc(F)cc12 (centres undefined)	114%	x	47%	63%	78%[59 µM]
O=C1CC(N2CCN(c3ccc(O)cc3)CC2)C(=O)N1Cc1cccs1 (centres undefined)	u	-85%	-9%	56µM*	-3%[12.7 µM]
CC(C)n1c(S(=O)(=O)O)nc2ccccc21	35%	-2%	-18%	-3%	45µM*
Cc1cc(C)nc(N/N=C/c2sccc2C)n1	1%	7%	-7%	13µM*	1%
